High-throughput results as filed in PubChem BioAssay.
This is one part of a sample in which hits are shown more often than they occur.
GC-B act: GC-B (human) receptor activation. P20594. HEK293-GC-B cells, CNP EC30, cGMP TR-FRET; 0% at EC30 CNP, 100% saturating CNP. activation, % at 10 µM. actives 0.11% (n = 370,000). AID 1920062;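 active means activation at 10 µM reaching about 35% in either raw or pattern-adjusted values, limit read from the data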
ALR inh: human ALR oxidase inhibition via reduced H2O2. purified ALR, DTT oxidation, H2O2 HRP-luminol luminescence. inhibition, % (test concentration not listed). actives 3.8% (n = 290,000). AID 485317;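 active means mean replicate inhibition above about 79%, with every replicate also reaching it, limit read from the data; inconclusive means only one of the two criteria met; inactive means mean below limit and not every replicate reaching it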
HDAC3 inhib: blocks human histone deacetylase 3; O15379; recombinant HDAC3, fluorogenic peptide/trypsin coupled, fluorescence; inhibition, % at 8.3 µM; actives 0.15% (n = 320,000); AID 2718; in the data active means inhibition above about 26%, passing the limit was not always enough; inconclusive means no clear call, values can overlap the other calls
GC-A act: GC-A (human) enzyme activation; HEK293 GC-A cells, cGMP TR-FRET, EC30 ANP; 0% at EC30 ANP, 100% saturating ANP; activation, % at 10 µM; actives 0.14% (n = 370,000); AID 1671463; in the data active means activation above about 40%
Target sequence (P16066 whole entry, looked up): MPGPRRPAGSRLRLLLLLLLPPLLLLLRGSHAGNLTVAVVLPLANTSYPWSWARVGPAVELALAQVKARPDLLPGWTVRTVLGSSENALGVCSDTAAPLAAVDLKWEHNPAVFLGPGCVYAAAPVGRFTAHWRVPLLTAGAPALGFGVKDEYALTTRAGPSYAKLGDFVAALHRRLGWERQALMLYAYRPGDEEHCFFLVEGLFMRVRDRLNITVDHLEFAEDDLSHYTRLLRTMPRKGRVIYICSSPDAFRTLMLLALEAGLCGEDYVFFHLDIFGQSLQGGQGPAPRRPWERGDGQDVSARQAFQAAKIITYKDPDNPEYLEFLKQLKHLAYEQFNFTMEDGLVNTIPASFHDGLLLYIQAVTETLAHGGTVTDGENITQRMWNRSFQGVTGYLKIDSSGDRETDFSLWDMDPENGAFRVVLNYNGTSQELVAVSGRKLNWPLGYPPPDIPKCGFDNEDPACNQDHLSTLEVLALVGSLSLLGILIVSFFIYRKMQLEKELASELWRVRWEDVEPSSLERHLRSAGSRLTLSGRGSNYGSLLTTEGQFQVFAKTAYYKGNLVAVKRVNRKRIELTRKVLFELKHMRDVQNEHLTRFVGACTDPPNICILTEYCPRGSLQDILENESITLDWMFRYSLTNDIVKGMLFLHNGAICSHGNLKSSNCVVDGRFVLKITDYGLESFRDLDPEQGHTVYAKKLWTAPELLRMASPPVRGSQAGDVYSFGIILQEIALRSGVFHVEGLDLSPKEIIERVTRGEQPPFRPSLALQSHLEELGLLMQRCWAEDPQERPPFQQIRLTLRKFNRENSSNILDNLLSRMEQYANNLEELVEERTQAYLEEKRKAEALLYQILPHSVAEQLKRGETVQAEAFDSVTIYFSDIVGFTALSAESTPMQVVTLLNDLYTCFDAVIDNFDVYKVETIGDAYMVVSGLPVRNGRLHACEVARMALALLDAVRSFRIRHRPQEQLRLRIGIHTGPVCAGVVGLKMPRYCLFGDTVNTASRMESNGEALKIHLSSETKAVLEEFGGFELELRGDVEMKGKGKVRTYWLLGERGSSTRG
An asterisk follows results filed as active.

What do the screens show for `CNC(=O)COC(=O)c1ccccc1Nc1ccccc1`?
GC-B act: 3.6; ALR inh: 16.4; HDAC3 inhib: 6.6; GC-A act: 1.3

What do the screens show for `CC(C)C[C@H](NC(=O)OC(C)(C)C)c1nnc(SCC(=O)Nc2ccc(Br)cc2)o1`?
GC-B act: -7.9; ALR inh: -5.5; HDAC3 inhib: 0.9; GC-A act: -3.1

What do the screens show for `O=C(O)CC1S/C(=N/N=C/c2ccc(-c3ccc(Cl)cc3[N+](=O)[O-])o2)NC1=O` (centres undefined)?
GC-B act: 1.9; ALR inh: 82.2*; HDAC3 inhib: 16.1; GC-A act: -7.4

How did Cc1nn(-c2ccccc2)cc1/C=N/NC(N)=S do in these assays?
GC-B act: -7.5; ALR inh: 96.9*; HDAC3 inhib: 5.3; GC-A act: -2.2

What do the screens show for `COc1cccc(-c2nc(CS(=O)(=O)CC(=O)NCCc3cc(OC)ccc3OC)c(C)o2)c1`?
GC-B act: -3.8; ALR inh: 98.7*; HDAC3 inhib: 2.8; GC-A act: -6.0

How did COCCNC(=O)CSc1c2c(nc3ccc(Cl)cc13)CCCC2 do in these assays?
GC-B act: -3.1; ALR inh: 98.4*; HDAC3 inhib: -5.2; GC-A act: -2.1

What do the screens show for `CCOC(=O)[C@H]1[C@H]2COc3cc(OC)ccc3[C@@H]2N2C(=O)N(c3ccc(Cl)cc3)C(=O)[C@@]12C`?
ALR inh: 1.6; HDAC3 inhib: 4.9

What do the screens show for `C(=N\Nc1ccccn1)/c1ccc(N2CCOCC2)cc1`?
GC-B act: -1.7; ALR inh: 98.9*; HDAC3 inhib: -1.0; GC-A act: 4.7

How did CC(C)(C)OC(=O)NCC(=O)N1CCC(C(=O)O)CC1 do in these assays?
GC-B act: -6.0; ALR inh: -10.9; HDAC3 inhib: -6.5; GC-A act: 0.1

What do the screens show for `O=C1CCc2cc(S(=O)(=O)N3CCC(C(=O)Nc4nccs4)CC3)ccc2N1`?
GC-B act: -1.2; ALR inh: -16.1; HDAC3 inhib: -3.2; GC-A act: -6.6

How did CC(=O)Nc1ccc(NC(=O)CSc2nnc(C)c(=O)[nH]2)cc1 do in these assays?
GC-B act: -0.7; ALR inh: 98.3*; HDAC3 inhib: -1.3; GC-A act: 2.5

Results for COc1ccc(-c2csc3[nH]c(=S)n(-c4ccccc4)c(=O)c23)cc1OC ?
GC-B act: -8.3; ALR inh: 83.2*; HDAC3 inhib: 3.3; GC-A act: 0.7

How did CCN(CC)CCCNC(=O)c1cc2c(-c3ccc(Cl)cc3)nn(C)c2s1 do in these assays?
GC-B act: -4.4; ALR inh: 93.9*; HDAC3 inhib: -80.7; GC-A act: -0.4

Results for CCN(C(=O)COC(=O)CNC(=O)c1ccc(C)cc1)c1c(N)n(Cc2ccccc2)c(=O)[nH]c1=O ?
GC-B act: 3.8; ALR inh: -2.7; HDAC3 inhib: -11.9; GC-A act: 1.2

How did O=S(=O)(Nc1nc2c(s1)CCCC2)c1ccc2ccccc2c1 do in these assays?
GC-B act: -3.1; ALR inh: 48.3; HDAC3 inhib: 9.0; GC-A act: -2.7

What do the screens show for `COC(=O)c1sccc1NC(=O)/C=C/c1ccc(Cl)cc1`?
GC-B act: -6.3; ALR inh: 0.2; HDAC3 inhib: 2.5; GC-A act: 0.0

What do the screens show for `CCCCn1c(SCC(=O)NC(C)CC)nc2ccc(N3CCOCC3)cc2c1=O` (centres undefined)?
GC-B act: -1.9; ALR inh: -36.9; HDAC3 inhib: 7.6; GC-A act: 2.0

Results for CCCCOP(=O)(c1ccc(N(C)C)cc1)C(O)c1ccc(N(C)C)cc1 (centres undefined) ?
GC-B act: -2.6; ALR inh: 92.3*; HDAC3 inhib: 2.2; GC-A act: 3.2

What do the screens show for `C[C@H]1COc2cc(Br)ccc2S(=O)(=O)N1Cc1cn(Cc2ccc(C(F)(F)F)cc2)nn1`?
GC-B act: -2.1; GC-A act: -11.0

How did Cc1c[nH]c2cccc(-c3ccc4c(c3)OCO4)c12 do in these assays?
GC-B act: -0.7; GC-A act: -1.3

What do the screens show for `COc1ccc(NC(=O)CSC2CC(=O)N(c3ccc4c(c3)OCCO4)C2=O)cc1` (centres undefined)?
GC-B act: -4.3; ALR inh: 98.5*; HDAC3 inhib: 0.7; GC-A act: -3.8

How did CC1(C)CC(=O)C=C(Nc2ccccc2N)C1 do in these assays?
GC-B act: 3.9; ALR inh: 98.7*; HDAC3 inhib: -0.2; GC-A act: 0.2

What do the screens show for `CN(C1CCCCC1)S(=O)(=O)c1ccc2c(c1)c(=O)c(C(=O)O)cn2C`?
GC-B act: -5.3; GC-A act: -1.4

What do the screens show for `Cc1c(NC(=S)N/N=C/c2ccc(N(C)C)cc2)c(=O)n(-c2ccccc2)n1C`?
GC-B act: -3.3; ALR inh: 99.3*; HDAC3 inhib: -13.5; GC-A act: -2.1

Results for O=C(/C=C/c1cc(Br)ccc1O)c1ccco1 ?
GC-B act: -5.2; ALR inh: 96.9*; GC-A act: -11.9

What do the screens show for `COc1cccc(N=Cc2c(O)n(-c3cccc(C)n3)c(=O)c3ccccc23)c1`?
GC-B act: 4.2; ALR inh: -14.3; HDAC3 inhib: 5.3; GC-A act: -2.5

What do the screens show for `CCNC(=S)N(Cc1ccccc1)Cc1nc2ccccc2c(=O)[nH]1`?
GC-B act: -1.0; ALR inh: 0.6; HDAC3 inhib: -6.7; GC-A act: -0.1

Results for O=C(CSc1nnc(SCc2cccc3ccccc23)s1)c1ccc2c(c1)OCO2 ?
GC-B act: 7.8; ALR inh: -16.1; HDAC3 inhib: 37.5*; GC-A act: 3.0

How did CCC(C)NC(=O)c1ccc(CSCc2ccc(Cl)cc2)o1 (centres undefined) do in these assays?
GC-B act: 4.5; ALR inh: 84.5*; HDAC3 inhib: 8.0; GC-A act: 4.5

What do the screens show for `Nc1cc(S(=O)(=O)N2CCCCC2)ccc1N1CCCCC1`?
GC-B act: 3.4; HDAC3 inhib: -3.2; GC-A act: -0.9

Results for O=C(COC(=O)c1cc[n+]([O-])cc1)Nc1ccc(SC(F)F)cc1 ?
GC-B act: 5.4; ALR inh: 94.6*; HDAC3 inhib: -6.9; GC-A act: 4.4

How did CC(=O)Nc1ccc(S(=O)(=O)NNC(=S)NCC2CCCO2)cc1 (centres undefined) do in these assays?
GC-B act: 3.9; ALR inh: 90.0*; HDAC3 inhib: 2.6; GC-A act: 4.2

How did COC(=O)C1CN(Cc2cn(Cc3ccc(C)cc3)nn2)CCS(=O)(=O)N1Cc1ccc(C)cc1 (centres undefined) do in these assays?
GC-B act: -9.2; GC-A act: -4.3

How did CC1CC(=O)Nc2ccccc2N1C(=O)CSc1nnnn1C(C)C (centres undefined) do in these assays?
GC-B act: 0.8; ALR inh: -2.6; HDAC3 inhib: 2.4; GC-A act: 2.0

What do the screens show for `C[C@H]1C=C(C(=O)N2CCOCC2)O[C@@H](OCc2ccc(CO)cc2)C1`?
GC-B act: 9.8; ALR inh: -11.7; HDAC3 inhib: 0.0; GC-A act: -0.6

How did COc1ccc(C(C)=O)cc1CSCCC(=O)O do in these assays?
GC-B act: 1.0; ALR inh: 98.3*; HDAC3 inhib: 0.8; GC-A act: -1.3

Results for C=CCOc1ccc(CNc2ccc3[nH]c(=O)[nH]c3c2)cc1OCC ?
GC-B act: -9.3; ALR inh: 97.9*; HDAC3 inhib: 8.5; GC-A act: -7.7
